Bioassay records as filed in PubChem.
PP5 primary = PP5 (human) phosphatase inhibition; purified PP5c, OMFP substrate fluorescence; inhibition, % at 6.7 µM; 320,000 tested, 0.18% active; AID 1987;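 active means inhibition above the campaign's mean inhibition across all tested compounds plus 3 SD, cut at about 9.5% in these data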;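 further: 0% = DMSO only and 100% = 100 µM cantharidin control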
CSC inhib = blocks cancer stem cells. 300,000 tested, 1.1% active. inhibition, % at 7.5 µM. cancer stem cell-like cells viability, luminescence; in the data active means inhibition above about 75%; inconclusive means no clear call, values can overlap the other calls; tested in HMLE shEcad cells
PP1 inh = PP1-alpha (human) inhibition in PP5 counter-screen; purified PP1alpha, OMFP fluorescence; inhibition, % at 6.7 µM; 320,000 tested, 0.9% active;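 active means inhibition above the mean inhibition of all tested compounds plus 3 SD, computed separately for each screening campaign, cut at about 15% in these data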
Target sequence (P62136 whole entry, looked up): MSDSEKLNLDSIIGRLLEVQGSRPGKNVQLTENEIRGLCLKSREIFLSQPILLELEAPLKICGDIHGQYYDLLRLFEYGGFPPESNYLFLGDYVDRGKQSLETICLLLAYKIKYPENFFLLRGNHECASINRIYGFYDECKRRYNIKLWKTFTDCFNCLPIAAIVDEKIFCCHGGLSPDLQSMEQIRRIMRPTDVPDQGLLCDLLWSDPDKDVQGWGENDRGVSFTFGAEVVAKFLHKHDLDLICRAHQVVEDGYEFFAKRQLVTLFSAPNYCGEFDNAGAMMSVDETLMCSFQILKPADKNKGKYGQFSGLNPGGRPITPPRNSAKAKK
Mdm2-MdmX inh = disrupts the human Mdm2-MdmX interaction; 330,000 tested, 3% active; AID 485346; SaOS-2 split-luciferase Mdm2/MdmX complementation, luminescence; inhibition, % at 8 µM;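 active means inhibition of at least 50% at 8 µM in the primary screen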
Calb FLC = affects C. albicans growth with fluconazole | AID 1979 | growth inhibition, % (no concentration beside the values) | 300,000 tested, 0.57% active | C. albicans CaCi-2 (fluconazole-resistant clinical isolate) + fluconazole, Alamar Blue growth, 48 h;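 active means growth inhibition above about 58% in most replicates, limit read from the data, passing the limit was not always enough; inconclusive means exactly half the replicates above a set limit; inactive means most replicates below a set limit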;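 further: all wells also contain fluconazole at 8 µg/ml as a sub-toxic cotreatment; 0% = median of DMSO wells and 100% = median of geldanamycin control wells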
Beta cell apopt = beta cell apoptosis inhibition; 300,000 tested, 0.8% active; INS-1E cytokine-induced death, ATP luminescence, 48 h; percent of positive-control rescue, neutral wells zero; protection from apoptosis, % (concentration not given with the values); AID 435005;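 active means Every replicate reaches about 75%, or at least half do and their mean reaches it too, limit read from the data; inconclusive means At least half of replicates reach the limit but their mean does not; inactive means Under half of replicates reach the limit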;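 further: 0% = cytokine-treated negative control wells and 100% = positive control rescue; higher means more ATP so stronger rescue from cytokine killing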
The depositor's hits bear a star; ? = inconclusive; · = no result given. Most compounds without a hit are left out; they make up all but 4.9% or so of the library.

SMILES | PP5 primary | CSC inhib | PP1 inh | Mdm2-MdmX inh | Calb FLC | Beta cell apopt
C/C(=N\Nc1cccc(C(=O)O)c1)c1ccc(Cl)s1 | 1.8 | -10.0 | 6.5 | -8.3 | 78.0* | 0.7
Cc1ccc(NC(=O)CSCC(=O)NC2=NCCS2)cc1 | 3.3 | · | -3.2 | 4.1 | · | -17.0
O=C(Nc1nnc(-c2ccccn2)o1)c1cccc(Br)c1 | 0.6 | 23.5 | 15.5* | 15.8 | 0.9 | 4.6
CSc1sc(C(=O)NC(=O)NCc2ccncc2)c(C)c1-c1ccon1 | -3.0 | -1.0 | -2.9 | 34.7 | 18.6 | -9.1
COc1cccc(NC(=O)c2cc(-c3ccncc3)nc3c(C)cc(C)cc23)c1 | 3.5 | 38.6 | 9.2 | 22.3 | -2.0 | 6.3
CCC(CO)Oc1cc(NCc2ccc(C(C)(C)C)cc2)c2ncn(C(C)C)c2c1 (configuration not stated) | · | · | · | 19.1 | · | 136.8*
O=C(O)c1ccccc1C(=O)NNc1ccc(Cl)cc1 | 1.2 | 91.1* | -0.1 | 12.6 | -27.7 | -3.6
COC(=O)CCC(=O)OC1(C)C(=O)C2=CN(CC3CC3)C(c3ccc(OC)cc3)=CC2=C(Br)C1=O (configuration not stated) | 7.1 | 12.8 | 17.2* | -8.3 | 29.7 | -6.8
C#CCOCCOCCOCCNc1nc(N2CCN(C(=O)C([C@@H](C)CC)n3cc(C(N)COC(=O)C(F)(F)F)nn3)CC2)nc(N2CCN(C(=O)[C@H](CCCCN)n3cc(C(N)[C@H](C)CC)nn3)CC2)n1 (some centres not stated) | 2.2 | -13.1 | 17.3* | 14.8 | 7.3 | -4.1
C=C(C(=O)c1ccccc1)C(C)C(=C)C(=O)c1ccccc1 | -1.4 | 81.9* | -0.4 | · | -6.4 | 117.5*
N#Cc1c(NC(=O)c2ccccc2Cl)n(Cc2ccccc2)c2nc3ccccc3nc12 | 5.6 | 112.1* | 22.3* | · | · | 106.1*
Cc1ccc(Cl)cc1N1CCN(C(CC(C)C)c2nnnn2CC2CCCO2)CC1 (configuration not stated) | 0.4 | 101.3* | -3.6 | 24.0 | -9.5 | 4.7
O=C(CCNC(=O)c1ccc(Br)cc1)Nc1nccs1 | 2.1 | -8.4 | -1.2 | 2.4 | 111.7* | -1.2
Cc1ccc(N=Cc2cc(Cc3ccccc3Cl)cc([N+](=O)[O-])c2O)c(O)c1 | 1.0 | 69.6 | 13.7 | 37.3 | 109.0* | 4.4
COc1ccc(/C(=C/Nc2cccc(Br)c2)C(C)=O)cc1OC | 0.7 | -1.4 | -2.2 | -22.0 | 0.5 | -8.6
O=C(Nc1cccc(Cl)c1N1CCCC1)c1cccc(-c2cc3ccccc3oc2=O)c1 | -0.5 | 84.5* | -1.1 | 20.0 | 12.6 | 10.8
CN1C(=O)C(N=Nc2ccccc2C(=O)O)N(C)C1=S (configuration not stated) | -0.5 | 3.2 | 2.0 | -12.5 | 27.5 | 3.6
CN1CCN(c2ncnc3c2[nH]c2ccc(F)cc23)CC1 | 1.1 | -3.9 | -4.6 | 19.5 | 1.4 | 2.2
CC1CCN(S(=O)(=O)c2ccc(C(=O)Nc3nnc(-c4ccccn4)o3)cc2)CC1 | 3.9 | 25.5 | 16.8* | 32.6 | ? | 4.8
Oc1ccc(-c2csc(-c3c[nH]c4ccccc34)n2)c(O)c1 | 2.7 | 89.8* | -3.7 | -29.0 | -29.9 | ·
CC(C)(C)c1nn(-c2ccccc2)c2[nH]c(=O)c(C=O)cc12 | -0.8 | 87.6* | -0.1 | 37.8 | -0.6 | -22.9
Cc1ccn2c(=O)c(NC(=O)c3cccs3)c(C)nc2c1 | 2.1 | -3.8 | -5.7 | 15.0 | -8.4 | 2.1
Cc1ccc(Nc2cc(C)c3ccc(O)cc3n2)cc1C | 4.1 | 86.5* | 17.0* | -2.4 | 11.7 | -0.3
CCC(=O)Nc1nonc1-c1nc2ccccc2n1Cc1ccccc1 | -0.9 | 31.8 | 4.7 | 38.1 | -7.0 | -0.8
COc1ccc(S(=O)(=O)NCCOc2cccc3cccnc23)cc1OC | · | · | · | -3.4 | 26.1 | ·
SMILES | PP5 primary | CSC inhib | PP1 inh | Mdm2-MdmX inh | Calb FLC | Beta cell apopt
Cc1ccc(Sc2ccc(/C=C3/C(=O)NN(c4ccccc4)C3=O)o2)cc1 | -0.7 | 89.4* | -0.2 | -1.0 | -10.5 | 3.1
O=C(NNC(=S)NC(=O)c1ccccc1)c1ccc([N+](=O)[O-])cc1 | -0.5 | 18.6 | 8.2 | -5.7 | 83.8* | 4.4
CCOc1ccc(CCNC(=O)COC(=O)c2cc(=O)[nH]c3ccccc23)cc1OCC | -4.7 | -9.2 | -7.9 | 12.8 | 0.3 | 1.5
CCn1nc(Cc2cccc3ccccc23)c(C#N)c1N | 2.0 | 5.2 | 1.0 | 16.8 | -6.0 | -4.1
Cc1cccc(CNc2ccc(S(=O)(=O)N3CCCCC3)cc2)c1 | 2.4 | · | 4.0 | 11.0 | · | 101.3*
COc1cccc(OC)c1-c1nn2c(-c3cc(-c4ccccc4)n[nH]3)nnc2s1 | 5.4 | 67.0 | 58.6* | 25.9 | 6.6 | 4.5
COc1cccc(C(c2c(N)[nH]c(=S)[nH]c2=O)c2c(N)[nH]c(=S)[nH]c2=O)c1 | 0.7 | -6.4 | -3.9 | 23.5 | 2.9 | -2.1
CCN(CC(=O)Nc1ccc(NC(C)=O)cc1)C(=O)CN1C(=O)C2CCCCC2C1=O (configuration not stated) | 2.3 | -4.5 | -6.8 | 12.4 | · | 0.1
O=C(N/N=C/c1ccc(O)cc1O)/C(=C/c1ccccc1)CCO | 2.6 | 96.6* | -2.6 | 47.7 | -7.2 | 84.7*
CC(C)c1ccc2oc(-c3ccc(NC(=O)c4ncn[nH]4)cc3)nc2c1 | 3.1 | 49.4 | 9.7 | -37.6 | 88.1* | 0.3
Cc1cc(C(=O)C(C)OC(=O)c2ccc(NC(=O)CC#N)cc2)c(C)n1-c1ccc(OC(F)F)cc1 (configuration not stated) | 4.3 | 48.7 | 11.3 | 27.2 | · | 87.5*
COc1ccc(/C=C2\C(=O)c3ccccc3OC2c2ccccc2)cc1 (configuration not stated) | 0.4 | 82.0* | -0.3 | 37.5 | -14.7 | 25.4
Cc1cc(C(=O)Nc2ccccc2N2CCCCC2)no1 | 0.7 | 0.5 | -1.7 | 3.5 | 6.7 | -5.5
COC(=O)c1ccccc1NC(=O)CCCn1nc([N+](=O)[O-])c(Br)c1C | -1.1 | -18.4 | -0.2 | 5.4 | 13.5 | -3.5
CC1CCN(S(=O)(=O)c2ccc(C(=O)Nc3nnc(C4=COCCO4)o3)cc2)CC1 | 5.3 | 7.0 | 11.9 | 28.5 | -5.0 | -1.4
COc1cc2nc(N(CCN(C)C)C(=O)c3ccc4ccccc4c3)sc2cc1OC | -2.7 | -1.2 | 6.0 | -0.3 | 9.9 | -5.6
Cc1ccc(N/N=C/c2ccc3c(c2)OCCO3)cc1Cl | -1.3 | 13.5 | -0.6 | 8.1 | 102.3* | ·
CCN(C1CCCCC1)S(=O)(=O)c1ccc(S(=O)(=O)NCc2ccncc2)cc1 | -0.4 | 17.3 | 2.0 | 23.4 | -9.3 | 102.6*
C#CCOCCOCCOCCNc1nc(N2CCN(C(=O)C(Cc3ccc(O)cc3)n3cc(C(N)CC(C)C)nn3)CC2)nc(N2CCN(C(=O)C(Cc3cc4ccccc4[nH]3)n3cc(C(N)Cc4ccc(O)cc4)nn3)CC2)n1 (configuration not stated) | 1.7 | -24.2 | 16.9* | 14.2 | 1.3 | -1.8
Cc1ccc(F)cc1NC(=O)C1CCCN(c2ncccn2)C1 (configuration not stated) | -0.6 | -8.1 | 3.0 | 0.7 | 22.9 | -1.1
Cc1noc(NS(=O)(=O)c2ccc(NS(=O)(=O)c3ccc(Cl)cc3)cc2)c1C | · | -17.6 | · | 23.7 | · | -9.0
Cc1cc(NCCCn2ccnc2)n2nc(C)c(-c3ccc(Cl)cc3)c2n1 | 2.5 | 124.7* | 13.7 | 32.1 | 50.7 | 47.6
